Source: PubChem BioAssay (Broad Institute)
The list is not random: actives were taken first. Their share in the collection is about 4%.
Wnt act = activators of Wnt/beta-catenin signaling; Wnt/beta-catenin reporter cell assay, activator, plate reader; activation, % at 9.35 µM; 300,000 tested, 1.2% active; AID 743398; in the data active = activation above about 30%, passing the limit was not always enough; inconclusive = no clear call, values can overlap the other calls
MITF TRPM1 HTS = activators of MITF-driven TRPM1 promoter activity in SK-MEL-5 cells | SK-MEL-5 TRPM1-promoter luciferase, 24 h; % of positive control, neutral wells = 0 | activation, % at 12.5 µM | 300,000 tested, 0.75% active | AID 588334;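 active = mean activation of at least 80% with every replicate also reaching 80%; inconclusive = mean reaches 80% but some replicate falls short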
PAX8 reporter = inhibitors of PAX8 transcriptional activity in RMG-I cells; RMG-I TPO-luciferase reporter, SteadyGlo, 24 h; inhibition, % at 12.6 µM; 360,000 tested, 1.2% active; AID 652154;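 active = mean replicate inhibition at least 60% with every replicate also reaching 60%; inconclusive = only one of the two criteria is met; inactive = mean below 60% and not all replicates reaching 60%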;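 note: luciferase light reporting Pax8 driven TPO promoter activity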
esBAF inh = SWI/SNF esBAF complex inhibition; mouse ES cells, Bmi1-luciferase knock-in reporter, 24 h; 100% = twice the neutral-well signal; reporter increase, % at 12.5 µM; 350,000 tested, 2% active; in the data active = activation above about 40%; inconclusive = no clear call, values can overlap the other calls;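 note: a rise in the Bmi1 reporter signal indicates esBAF inhibition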
MITF TRPM1 inh = inhibitors of MITF-driven TRPM1 promoter in melanoma cells; SK-MEL-5 TRPM1 promoter luciferase, 24 h; inhibition, % at 12.5 µM; 330,000 tested, 0.83% active; AID 488899;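 active = mean inhibition across replicates of 60% or more, whatever share of single replicates reaches that level; inconclusive = some that reach 60%, reason not given; inactive = mean inhibition across replicates below 60%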
EWS-Fli block = blocks EWS/Fli oncoprotein-driven transcription | A673 NR0B1-luciferase reporter, viability-normalised | inhibition, % at 12.6 µM | 350,000 tested, 0.67% active;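 active = mean inhibition of at least 50% after viability correction, with every replicate also passing that limit; inconclusive = mean reaches 50% but only one of two replicates passes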;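 note: firefly luciferase signal divided by Alamar Blue viability fluorescence both relative to DMSO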
A number is an active result; – = inactive; ? = inconclusive; · = no result given.

SMILES	Wnt act	MITF TRPM1 HTS	PAX8 reporter	esBAF inh	MITF TRPM1 inh	EWS-Fli block
O=C(O)/C=C/C(=O)NCc1ccccc1	–	–	81.7	·	–	–
CSc1nc2c(cnn2-c2ccccc2)c(=O)n1N	·	–	–	48	–	–
Cc1cccc(Nc2ncc3c(n2)CC(C)CC3=O)c1 (stereo not drawn)	·	?	·	51	–	·
Cc1ccnc(NC(=O)C2CC(=O)N(c3ccc4c(c3)OCCO4)C2)c1 (stereo not drawn)	46.1	99.1	–	–	–	–
C[C@@H]1CN([C@@H](C)CO)C(=O)c2cc(C#CCN(C)C)cnc2O[C@H]1CN(C)Cc1ccccn1	·	·	·	–	·	–
CCNC(=O)C[C@@H]1CC[C@H]2[C@@H](COc3ccc(NC(=O)c4cc(C)on4)cc3C(=O)N2C)O1	·	·	–	–	·	–
CC(C)c1ccc(OCc2ccc(C(=O)N(C)C)o2)cc1	45	91	–	57	–	–
O=C(O)/C=C\C(=O)Nc1ccccc1C#Cc1ccccc1	·	–	·	56	–	·
O=C(CN1CCOCC1)N[C@H]1CC[C@H](CCNC(=O)C2CCCCC2)O[C@H]1CO	·	·	–	–	·	–
C[C@@H]1CN([C@H](C)CO)C(=O)Cc2cc(NS(=O)(=O)c3cn(C)cn3)ccc2O[C@H]1CN(C)C(=O)Nc1ccccc1	·	·	–	–	·	–
O=C(N/N=C/c1ccccc1Cl)c1cccc(F)c1	40	?	·	53	–	·
Cc1ccc(OCc2cc(C(=O)NCC3COCCO3)no2)cc1C (stereo not drawn)	–	–	–	·	–	·
COc1ccc2[nH]c(=O)c(-c3nnn(-c4ccc(F)cc4)n3)cc2c1	–	–	–	–	–	–
O=C(c1ccncc1)N1CC(=O)N2[C@H](CO)[C@H](c3ccc(/C=C/c4ccccc4)cc3)[C@@H]2C1	·	·	–	·	·	–
O=C(O)/C=C/C(=O)Nc1ccccc1C(=O)OCC(=O)c1ccc2c(c1)OCCO2	32	–	–	·	–	–
CCN1[C@H](C(=O)NCCN2CCCCC2)[C@@H](CO)[C@@H]2Cn3c(ccc(-c4ccc(OC)cc4)c3=O)[C@@H]21	·	·	·	–	·	–
CNc1cncc(-c2ccc(OC)cc2)n1	–	·	·	41	·	–
C[C@H](CO)N1C[C@H](C)[C@H](CN(C)C(=O)Nc2cccc(F)c2)Oc2cc(/C=C/c3ccccc3)ccc2S1(=O)=O	·	·	–	–	·	–
COc1cccc(C#Cc2cnc3c(c2)C(=O)N([C@@H](C)CO)C[C@H](C)[C@H](CN(C)C(C)=O)O3)c1	·	·	·	–	·	–
O=C(/C=C/c1c(F)cccc1Cl)Nc1ccncc1	·	–	–	62	–	·
CC(=O)N1[C@@H](CO)[C@@H]2c3ccccc3N(C(=O)c3ccccc3)C[C@@H]21	·	·	–	–	·	–
COc1cccc(/C=N/Nc2ncnc(Cl)c2N)c1O	–	–	·	·	–	–
O=C(Nc1nc2c(F)cc(F)cc2s1)c1ccccn1	–	–	–	–	65	53
C[C@@H]1CCCCO[C@H](CN(C)C(=O)Nc2ccc(F)cc2)[C@@H](C)CN([C@H](C)CO)C(=O)c2cc(NC(=O)CCC(F)(F)F)ccc2O1	·	·	–	–	·	–
O=C(c1ccccc1)c1cnc(Nc2ccc(Cl)c(Cl)c2)s1	·	·	·	–	–	·
SMILES	Wnt act	MITF TRPM1 HTS	PAX8 reporter	esBAF inh	MITF TRPM1 inh	EWS-Fli block
CCS(=O)(=O)N1Cc2ccccc2CC1C(=O)Nc1cccc(OC)c1 (stereo not drawn)	–	–	–	53	–	–
Cc1cc(-c2ccc3c(c2)COc2c4ccccc4nn2-3)on1	45.0	–	–	–	–	–
COc1cc(C2C3=C(COC3=O)OC(C)(C)Oc3cc4c(cc32)OCO4)cc(OC)c1OC (stereo not drawn)	–	–	93.4	·	–	54.2
Cc1ccc(Nc2nc(-c3ccc(F)cc3)cs2)nc1	–	·	–	76	–	–
C[C@H](O)C#Cc1cnc2c(c1)C(=O)N([C@H](C)CO)C[C@H](C)[C@@H](CN(C)C(=O)c1ccc(F)cc1)O2	·	·	·	–	·	–
COc1ccc(-n2cc(-c3ccccc3)c3c(N4CCOCC4)ncnc32)cc1	–	–	64	–	–	–
CO[C@@H]1CN(C)C(=O)c2cc(NC(=O)C3CCOCC3)ccc2OC[C@H](C)N(Cc2nccs2)C[C@@H]1C	·	·	–	–	·	–
COc1cc(/C=N/NC(=O)c2cccc(C(=O)N/N=C/c3ccc(O)c(OC)c3)n2)ccc1O	–	–	–	–	–	–
Cc1ccc(-c2ccc3c(c2)O[C@H](CN(C)C(=O)CN(C)C)[C@@H](C)CN([C@H](C)CO)S3(=O)=O)cc1	·	·	·	–	·	–
CCOC(=O)N1CCC(NC(=O)c2ccc3c(c2)N=C(C)c2c(C)ccc(C)c2S3)CC1	–	–	96	–	–	–
CN(c1cccc(Cl)c1)S(=O)(=O)c1cccc(C(=O)Nc2nc3ccccc3[nH]2)c1	–	–	71.1	·	–	–
CN(C)C(=O)c1ccc(-c2ccc3c(c2)[C@H]2[C@H](CCN2Cc2cncnc2)[C@H](CO)N3)cc1	·	·	–	–	·	–
CCN1CCN(c2ccc(S(=O)(=O)N3CCCCC3)cc2NC(=O)/C=C/c2cccc(OC)c2OC)CC1	–	–	–	·	78	–
CC(C)(C)OC(=O)N1CCC(C(=O)Nc2ccc3c(c2)CCC3)CC1	–	?	–	74.5	–	–
CC1CCN(c2ccc(-c3cccs3)nn2)CC1	–	–	84.5	–	79.3	88.9
COc1nc(N/N=C/c2ccc(-c3ccccc3[N+](=O)[O-])o2)nc(N2CCOCC2)n1	–	–	–	·	–	–
COc1ccc(C(C)NC(=O)c2ccc(Br)cc2)cc1OC (stereo not drawn)	–	–	138	·	–	–
CCOC(=O)c1ccc(N/C=C/C(=O)c2ccccc2)cc1	74	–	–	·	–	–
CCS(=O)(=O)N1CC2(C1)[C@H](c1ccccc1)[C@@H](CO)N2C(=O)C1CC1	·	·	–	·	·	–
COc1ccc2c3c([nH]c2c1)[C@@H](CO)N(C(=O)CN(C)C)CC31CCN(CC2CC2)CC1	·	·	–	·	·	–
O=C(NCc1ccco1)c1cccc2ccccc12	·	–	·	–	–	·
Cc1ccc(NC(=O)c2cc(C)no2)cc1	–	–	–	–	–	–
O=C(NC(=S)NCCO)c1sc2ccccc2c1Cl	42	–	–	53	–	–
